# In the supplement of paper PMC10646978:
# ± gives the standard deviation.
# Legend:
# Conditions in all cases: modulator concentration 10 µM
# [1] = system: RAW-Dual (murine macrophage reporter line); assay: NF-kB reporter (SEAP) activity fold change vs agonist alone; higher = enhanced NF-kB activity
# Summary of the method: (§1)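 Overnight stimulation with a PRR agonist followed pre-incubation for 1 hour at 37 °C with compound at 10 μM final. This was done in RAW-Dual murine macrophage reporter cells seeded at 50 000 per well in 384-well plates. NF-κB (SEAP, QUANTI-Blue absorbance at 620 nm) and IRF (Lucia luciferase, QUANTI-Luc luminescence) were read from the supernatant. Each reporter's fold change relative to the mean agonist-only control on the same plate was averaged over replicate plates.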
# [2] = system: RAW-Dual (murine macrophage reporter line); assay: IRF reporter (Lucia luciferase) activity fold change vs agonist alone; higher = enhanced IRF activity
# Summary of the method: as §1
# [3] = system: RAW-Dual (murine macrophage reporter line); assay: viability score (confluency relative to resting cells, overnight) (fraction); higher = more viable, active = viable (0.7 or more)
# Summary of the method: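 In 384-well plates, RAW-Dual macrophages received compound at a final 10 μM overnight. Two confluency masks were then made with IncuCyte software from IncuCyte images of all imaged wells. The viability score is defined as confluency relative to resting cells. Passing the cutoff required both masks to lie above 70% of resting cells.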
# [4] = agonist: CpG ODN 1826 0.5 ug/mL
Structure (SMILES),"NF-kB reporter [1, 4]",NF-kB reporter ([1]; agonist: LPS 0.1 ug/mL),NF-kB reporter ([1]; agonist: MPLA […]),IRF reporter ([2]; agonist: 3'3'-cGAMP 10 ug/mL),IRF reporter ([2]; agonist: LPS 0.1 ug/mL),IRF reporter ([2]; agonist: MPLA […]),viability score [3]
CCOC(=O)c1cc(-c2ccccc2)sc1NC(=O)C(C)(C)C,0.798 ± 0.068,0.907 ± 0.055,1.2 ± 0.17,0.945 ± 0.055,1.3 ± 0.093,1.44 ± 0.17,1.02 (active)
Cc1ccc(OCCCOc2cccc3cccnc23)c(Br)c1,0.998 ± 0.071,1.01 ± 0.078,1.01 ± 0.027,0.829 ± 0.053,0.935 ± 0.13,0.981 ± 0.21,0.998 (active)
CCN(CC)CCOC(=O)C(Cc1cccc2ccccc12)CC1CCCO1.O=C(O)C(=O)O (stereo not given),0.672 ± 0.21,1.05 ± 0.061,0.998 ± 0.11,0.491 ± 0.026,1.12 ± 0.2,1.27 ± 0.13,0.977 (active)
CN(C)c1ccc(C=C2C(=O)C(=O)c3ccccc32)cc1Br,0.989 ± 0.098,0.947 ± 0.15,0.999 ± 0.036,1.02 ± 0.21,1 ± 0.043,1 ± 0.16,1 (active)
CS(=O)(=O)N1C2CCC1CC(NC(=O)NC1CCCC1)C2 (stereo not given),1.01 ± 0.11,1.03 ± 0.12,0.88 ± 0.059,0.98 ± 0.093,1.21 ± 0.14,1.2 ± 0.26,1.01 (active)
O=C(Nc1ccc(NS(=O)(=O)c2ccccc2)cc1)c1ccco1,1.12 ± 0.14,0.922 ± 0.13,0.998 ± 0.035,0.879 ± 0.14,0.818 ± 0.035,0.823 ± 0.095,1 (active)
CN1CCN(CCOc2cc(OC3CCOCC3)c3c(Nc4c(Cl)ccc5c4OCO5)ncnc3c2)CC1,0.135 ± 0.02,1.48 ± 0.29,1.99 ± 0.11,0.395 ± 0.012,0.597 ± 0.13,0.983 ± 0.17,0.886 (active)
c1ccc2nc3c(cc(N4CCOCC4)c4ccccc43)nc2c1,0.92 ± 0.078,1.04 ± 0.062,0.969 ± 0.14,0.924 ± 0.023,1.34 ± 0.2,1.08 ± 0.2,1.01 (active)
Cc1cc(Nc2cc(CN3CCOCC3)c3nc(C)c(Cc4ccc(Cl)cc4F)n3n2)[nH]n1,2.15 ± 0.29,1.46 ± 0.39,1.59 ± 0.13,0.291 ± 0.025,0.884 ± 0.16,2.72 ± 0.31,0.0653 (inactive)
CC(C)(C(=O)O)c1ccc(C(O)CCCN2CCC(C(O)(c3ccccc3)c3ccccc3)CC2)cc1.Cl (stereo not given),1.47 ± 0.22,1.28 ± 0.39,1.01 ± 0.067,0.924 ± 0.029,1.05 ± 0.48,1.19 ± 0.09,0.983 (active)
CN(C)CCCN1c2ccccc2CCc2ccc(Cl)cc21.Cl,0.559 ± 0.098,1.15 ± 0.43,1.64 ± 0.2,0.503 ± 0.02,1.18 ± 0.53,1.78 ± 0.18,0.239 (inactive)
Cc1cc(=O)[nH]c(-n2nc(C)c(CCC(=O)N3CCN(C)CC3)c2C)n1,1.16 ± 0.092,1.13 ± 0.089,0.977 ± 0.028,1.01 ± 0.084,1.05 ± 0.12,0.931 ± 0.095,0.994 (active)
O=C(NC1CC2CCC1C2)c1ccccc1Cl (stereo not given),0.725 ± 0.064,0.801 ± 0.047,1.08 ± 0.099,0.983 ± 0.049,1.35 ± 0.12,1.51 ± 0.24,1.02 (active)
Cl.O[C@@H](c1cc(C(F)(F)F)nc2c(C(F)(F)F)cccc12)[C@H]1CCCCN1,0.671 ± 0.091,0.59 ± 0.044,1.05 ± 0.071,0.504 ± 0.066,1.04 ± 0.096,2.25 ± 0.17,0.137 (inactive)
Cc1c(Cl)cccc1S(=O)(=O)NCc1ccnc(N2CCCC2=O)c1,1.01 ± 0.055,1.03 ± 0.094,0.92 ± 0.043,0.993 ± 0.057,1.07 ± 0.079,1.03 ± 0.093,0.957 (active)
